ChEMBL document CHEMBL3433997, “St. Jude Leishmania screening dataset” (2016)

Tests used:
Type in all cases: functional
[1] = target: Solute carrier family 2, facilitated glucose transporter member 1 (Homo sapiens) (UniProt P11166); assay: ST_JUDE_LEISH: Cytotoxicity at 2uM final concentration against transgenic Leishmania Mexicana promastigotes LmGLUT1 that are glucose transport deficient and complemented with the human glucose transporter GLUT1. Activity is measured by DNA content using SYBR green in vitro
Chain of Solute carrier family 2, facilitated glucose transporter member 1 (Homo sapiens) (P11166 whole entry): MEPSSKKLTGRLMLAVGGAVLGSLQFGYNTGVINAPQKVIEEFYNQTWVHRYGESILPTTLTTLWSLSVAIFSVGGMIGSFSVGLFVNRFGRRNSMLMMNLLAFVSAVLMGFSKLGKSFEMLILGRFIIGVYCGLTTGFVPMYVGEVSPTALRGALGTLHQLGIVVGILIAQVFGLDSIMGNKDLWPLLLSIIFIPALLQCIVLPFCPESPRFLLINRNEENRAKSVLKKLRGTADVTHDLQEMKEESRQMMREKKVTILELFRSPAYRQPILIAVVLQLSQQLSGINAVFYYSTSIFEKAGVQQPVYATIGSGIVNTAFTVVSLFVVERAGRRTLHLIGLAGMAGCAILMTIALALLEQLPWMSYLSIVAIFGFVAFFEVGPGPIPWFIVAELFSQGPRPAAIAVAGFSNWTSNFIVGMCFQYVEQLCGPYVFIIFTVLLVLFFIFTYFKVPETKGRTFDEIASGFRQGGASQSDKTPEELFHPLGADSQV

[2] = target: Hexose transporter 1 (Plasmodium falciparum) (UniProt O97467); assay: ST_JUDE_LEISH: Cytotoxicity at 2uM final concentration against transgenic Leishmania Mexicana promastigotes LmPfHT that are glucose transport deficient and complemented with the Plasmodium falciparum hexose transporter. Activity is measured by DNA content using SYBR green in vitro
[3] = target: Glucose transporter (Leishmania mexicana) (UniProt O61059); assay: ST_JUDE_LEISH: Cytotoxicity at 2uM final concentration against transgenic Leishmania Mexicana promastigotes LmGT2 that are glucose transport deficient and complemented with the L. Mexicana glucose transporter 2. Activity is measured by DNA content using SYBR green in vitro

| Structure (SMILES) | inhibition [1] [%] | inhibition [2] [%] | inhibition [3] [%] |
| --- | --- | --- | --- |
| O=[N+]([O-])c1ccc(Nc2nc(N/N=C/c3cccc(O)c3)nc(N3CCCC3)n2)cc1 | 3.46 | 3.1 | 1.31 |
| Cc1cc(N[C@@H](Cc2ccccc2)C(=O)NC2CCCC2)nc(NCC2CCCCC2)n1 | 3.03 | 3.67 | 0.45 |
| c1ccc2[nH]c(-c3ccc(-c4ccc(CN5CCCCC5)cc4)s3)nc2c1 | 0.97 | 0.62 | -0.34 |
| COc1ccccc1CCNc1nccc(N[C@@H](Cc2ccccc2)C(=O)NCc2cccs2)n1 | 1.78 | 1.77 | -0.08 |
| COc1ccc2ncc(F)c(CCN3C4CCC3CC(NCc3ccc5c(c3)OCCO5)C4)c2n1 (stereo unspecified) | 59.9 | 71.9 | 79.2 |
| CC(=O)Nc1ccc(-c2nc3ccc(-c4nc5ccc(NC(C)=O)cc5[nH]4)cc3[nH]2)cc1 | 5.99 | 3.79 | 5.3 |
| O=S(=O)(NCCN1CCCC1)c1ccc(-c2ccc(CNCc3ccc(F)cc3)cc2)s1 | 7.34 | 5.54 | 0.98 |
| COc1ccc(NC(=O)[C@H](CC(C)C)Nc2cc(C)nc(NCCc3ccccc3)n2)cc1 | 3.57 | 3.69 | 1.94 |
| Cc1cc(N2CCN(CC3CCN(C)CC3)CC2)nc(Nc2ccc(Cl)cc2)n1 | 0.56 | 0.64 | 2.21 |
| COC1CCC(C(=O)Nc2ccc(-c3cccc(-c4nc5cccc(C)c5[nH]4)c3)cc2)CC1 (stereo unspecified) | 6.31 | 4.3 | 3.5 |
| Cc1[nH]cc(Br)c(=O)c1-c1ccc(Oc2ccc(OC(F)(F)F)cc2)cc1 | 3.93 | 4.74 | 4.41 |
| CCOc1ccccc1CNc1nccc(NCc2ccccc2OC)n1 | 2.53 | 4.16 | 2.05 |
